Source: PubChem BioAssay (NCATS)
“And” between values parts separate entries of the source, which are not always exact repeats. Equal values may be shown once. Records with an inconclusive call do not appear. The source made the active and inactive calls. Calls follow the shape of the dose curve; as a rule, active = well fitted inhibition curve with a large enough effect; inconclusive = small, poorly fitted or top-dose-only effect; inactive = flat fitted curve, though single readings scatter.

Tests used:
CRL-7250 = normal cell line; test: Cytotoxic Profiling of Annotated Libraries Using Quantitative High-Throughput Screening (AID 1296008); details: Five cell lines viability, CellTiter-Glo ATP luminescence, 48-72 h; max response: hits give low values; also: potency is read from the fitted curve at half-maximal effect; as to max response: % is scaled to controls: 0 for no effect and ±100 for the full control effect
In short: (§1)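 Cytotoxicity was measured as CellTiter-Glo ATP luminescence, read after 10 min at room temperature. Compound treatment of the cells lasted 48 or 72 hr at 37 degrees Celsius in a qHTS format.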

HaCat [1] = test: as above; details: Five cell lines viability, CellTiter-Glo ATP luminescence, 48-72 h; max response: hits give low values
In short: as §1

KB-3-1 = test: as above; details: Five cell lines viability, CellTiter-Glo ATP luminescence, 48-72 h; max response: hits give low values
In short: as §1

NIH3T3 = test: as above; details: Five cell lines viability, CellTiter-Glo ATP luminescence, 48-72 h; max response: hits give low values
In short: as §1

HACAT [2] = test: qHTS assay to identify novel small-molecules to repurpose for Merkel cell carcinoma treatment (AID 1296009); details: MCC and control cell lines, CellTiter-Glo viability, 72 h; at 44.8 µM (top of the series) unless noted
In short: (§2)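 After compound transfer in DMSO, plates were kept 72 hr at 37 degree celsius. Luminescent ATP signal from CellTiter-Glo served as viability measure, normalized against DMSO and no-cell controls.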

HEK293T = test: as above; details: MCC and control cell lines, CellTiter-Glo viability, 72 h; at 44.8 µM (top of the series) unless noted
In short: as §2

JCK = test: qHTS profiling for inhibitors of Plasmodium falciparum proliferation (AID 504749);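 also: 0% = DMSO vehicle and full inhibition = artemisinin control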; details: P. falciparum in erythrocytes, SYBR Green DNA, 72 h; series mostly up to 28.7 µM
In short: (§3)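 Three-day growth assay of blood-stage parasites in erythrocytes (0.3% parasitemia, 2.5% hematocrit) at 37 C, 5% CO2, quantified by SYBR Green DNA staining after overnight detergent lysis.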

N140 = test: as above; details: P. falciparum in erythrocytes, SYBR Green DNA, 72 h; series mostly up to 28.7 µM
In short: as §3

P93_24 = test: as above; details: P. falciparum in erythrocytes, SYBR Green DNA, 72 h; series mostly up to 28.7 µM
In short: as §3

P94_40 = test: as above; details: P. falciparum in erythrocytes, SYBR Green DNA, 72 h; series mostly up to 28.7 µM
In short: as §3

PAD = test: as above; details: P. falciparum in erythrocytes, SYBR Green DNA, 72 h; series mostly up to 28.7 µM
In short: as §3

PC15 = test: as above; details: P. falciparum in erythrocytes, SYBR Green DNA, 72 h; series mostly up to 28.7 µM
In short: as §3

PC26 = test: as above; details: P. falciparum in erythrocytes, SYBR Green DNA, 72 h; series mostly up to 28.7 µM
In short: as §3

PC49 = test: as above; details: P. falciparum in erythrocytes, SYBR Green DNA, 72 h; series mostly up to 28.7 µM
In short: as §3

SC27B = test: as above; details: P. falciparum in erythrocytes, SYBR Green DNA, 72 h; series mostly up to 28.7 µM
In short: as §3

TAB109 = test: as above; details: P. falciparum in erythrocytes, SYBR Green DNA, 72 h; series mostly up to 28.7 µM
In short: as §3

TAB113 = test: as above; details: P. falciparum in erythrocytes, SYBR Green DNA, 72 h; series mostly up to 28.7 µM
In short: as §3

TAB165 = test: as above; details: P. falciparum in erythrocytes, SYBR Green DNA, 72 h; series mostly up to 28.7 µM
In short: as §3
Also: nearly all actives have a fitted effect of over 60% in size.

CCCCN(CCCC)CC(O)c1cc(Cl)cc2c1-c1ccc(Cl)cc1C2=Cc1ccc(Cl)cc1 (stereo not given)
inactive: max response (CRL-7250) -1.5% | outcome (HaCat [1]) | max response (KB-3-1) 3.8% | outcome (NIH3T3) | outcome (HACAT [2])

CCOC(=O)N1CCN([N+]([O-])=NOc2cc(ON=[N+]([O-])N3CCN(C(=O)OCC)CC3)c([N+](=O)[O-])cc2[N+](=O)[O-])CC1
inactive: outcome (CRL-7250) | outcome (HaCat [1]) | outcome (KB-3-1) | outcome (NIH3T3) | outcome (HACAT [2])

COc1cc([C@H]2Oc3cc([C@H]4Oc5cc(O)cc(O)c5C(=O)[C@H]4O)ccc3O[C@H]2CO)ccc1O
inactive: outcome (CRL-7250) | outcome (HaCat [1]) | max response (KB-3-1) -0.459% | max response (NIH3T3) 0.0248% | outcome (HACAT [2])

COc1ccc2c(c1)c(C1=C(c3c[nH]c4ccccc34)C(=O)NC1=O)cn2CCCN(C)C
inactive: outcome (CRL-7250) | outcome (HaCat [1]) | max response (KB-3-1) -14.8% | max response (NIH3T3) 4.3% | outcome (HACAT [2])

C[C@@H](O)[C@H]1C(=O)N2C(C(=O)OCOC(=O)C(C)(C)C)=C(SC3CN(C4=NCCS4)C3)[C@H](C)[C@H]12
inactive: max response (CRL-7250) 0.148% | outcome (HaCat [1]) | max response (KB-3-1) 8.8% | outcome (NIH3T3) | outcome (HACAT [2]) | outcome (HEK293T)

Cc1ccc(C2=Nc3ccc(Cl)cc3OC2)cc1
inactive: outcome (CRL-7250) | outcome (HaCat [1]) | max response (KB-3-1) 5.39% | max response (NIH3T3) -2.62% | outcome (HACAT [2])

CN(C)CCOc1ccc(-c2nc(-c3ccc4c(c3)CCC4=NO)c(-c3ccncc3)[nH]2)cc1
inactive: outcome (CRL-7250) | outcome (HaCat [1]) | max response (KB-3-1) 2.27% | max response (NIH3T3) 1.65% | outcome (HACAT [2])

N#CC(c1ccnc(NCCc2cccnc2)n1)c1nc2ccccc2s1 (stereo not given)
inactive: max response (CRL-7250) -3.29% | outcome (HaCat [1]) | max response (KB-3-1) 8.21% | max response (NIH3T3) -3.33% | outcome (HACAT [2])

Cc1cc(-c2ncc(CC(=O)Nc3ccc(-c4cnccn4)cn3)cc2C)ccn1
inactive: max response (HaCat [1]) -23.2% and -10.9% | max response (NIH3T3) -16.2% and -6.07%
active: Potency (CRL-7250) 10.5 µM and 6.51 µM

CCCCC[C@H](O)C=C[C@H]1[C@H](O)CC(=O)[C@H]1CC=CCCCC(=O)O
inactive: max response (CRL-7250) 2.95% | outcome (HaCat [1]) | outcome (KB-3-1) | max response (NIH3T3) -18.8% | outcome (HACAT [2])

CCOC(=O)c1c(CSc2ccccc2)n(C)c2cc(Br)c(O)c(CN(C)C)c12
inactive: outcome (CRL-7250) | outcome (HaCat [1]) | max response (KB-3-1) -17.1% | max response (NIH3T3) -4.48% | outcome (HACAT [2])

Cc1nc(C(=O)NCC(=O)O)c(O)c2ccc(Oc3ccccc3)cc12
inactive: max response (CRL-7250) -26.8% | outcome (HaCat [1]) | max response (KB-3-1) -6.73% and -11.5% | max response (NIH3T3) -5.42% and -6% | outcome (HACAT [2])

N#CC(=C1Nc2ccccc2S1)c1ccnc(OCc2ccc(CN3CCOCC3)cc2)n1
inactive: max response (CRL-7250) 4.11% | outcome (HaCat [1]) inactive; activator | max response (KB-3-1) -1.84% | max response (NIH3T3) -8.13% | outcome (HACAT [2]) inactive; activator

CCCCC(C=O)NC(=O)C(CC(C)C)NC(=O)OCc1ccccc1 (stereo not given)
inactive: max response (CRL-7250) -8.38% | outcome (HaCat [1]) | max response (KB-3-1) -12% | max response (NIH3T3) -21.8% | outcome (HACAT [2])

C=C[C@@H]1CN2CCC1C[C@@H]2C(O)c1ccnc2ccc(OC)cc12 (stereo not given in full)
inactive: outcome (CRL-7250) | outcome (HaCat [1]) | max response (KB-3-1) 7.83% | max response (NIH3T3) 0.497% | outcome (HACAT [2])

COC1CCC(C(=O)c2ccc3nc4c(cc3c2)CCCO4)CC1 (stereo not given)
inactive: outcome (CRL-7250) | outcome (HaCat [1]) | max response (KB-3-1) -15.4% | max response (NIH3T3) -7.67% | outcome (HACAT [2])

COc1cc2c(cc1OC)CC(=O)N(CCCN(C)C[C@H]1Cc3cc(OC)c(OC)cc31)CC2
inactive: outcome (JCK) | Potency (N140) | Potency (P93_24) | Potency (P94_40) | Potency (PAD) | outcome (PC15) | Potency (PC26) | outcome (PC49) | Potency (SC27B) | Potency (TAB109) | Potency (TAB113) | Potency (TAB165) | max response (CRL-7250) 4.25% | max response (HaCat [1]) -15.9% | max response (KB-3-1) 6.36% | max response (NIH3T3) -18.8%

CC=C(C(=CC)c1ccc(O)cc1)c1ccc(O)cc1
inactive: max response (CRL-7250) -2.03% | outcome (HaCat [1]) | max response (KB-3-1) -8.73% | max response (NIH3T3) -13.5% | outcome (HACAT [2])

CN1[C@H]2CC[C@H]1CC(OC(=O)c1c[nH]c3ccccc13)C2 (stereo not given in full)
inactive: max response (CRL-7250) -1.18% | outcome (HaCat [1]) | max response (KB-3-1) 6.19% | outcome (NIH3T3) | outcome (HACAT [2])
